The compounds below were run on Brugia pahangi adult female (assay: IC50 motility inhibition on day 3). Conditions: 3 days.
Method: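 Single adult female Brugia pahangi worms in 24-well plates (RPMI-1640, 5% FBS, 37 °C) were treated with 10 µM of each compound from a 2121-drug library (4 replicates; 1% DMSO vehicle and 10 µM auranofin controls). Motility was recorded with WormAssay dark-field imaging, and % inhibition of motility on day 3 is relative to vehicle. IC50 values for selected hits come from a 6-point dilution series (30 to 0.1 µM) fitted in GraphPad Prism.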

SMILES	IC50 motility inhibition on day 3 [µM]
CCCCCCCCCc1ccc(OCCOCCOCCOCCOCCOCCOCCOCCOCCO)cc1 [nonoxynol-9]	3.24
Oc1c(I)cc(Cl)c2cccnc12 [clioquinol]	2.61
CC(C)(C)CC(C)(C)c1ccc(OCCOCC[N+](C)(C)Cc2ccccc2)cc1 [benzethonium chloride]	1.4
Cc1cc(C(C)(C)CC(C)(C)C)ccc1OCCOCC[N+](C)(C)Cc1ccccc1 [methylbenzethonium chloride]	3.46
Oc1c(Cl)cc(Cl)c(Cl)c1Cc1c(O)c(Cl)cc(Cl)c1Cl [hexachlorophene]	1.7
COC(=O)C1=C(C)NC(C)=C(C(=O)OCC(C)C)C1c1ccccc1[N+](=O)[O-] (stereo not given) [nisoldipine]	9.81
Cc1cc2nc3c(=O)[nH]c(=O)nc-3n(C[C@H](O)[C@H](O)[C@H](O)CO)c2cc1C [riboflavin]	16
Oc1ccc(Cl)c2cccnc12 [cloxyquin]	4.9
O=C(Nc1ccc([N+](=O)[O-])cc1Cl)c1ccccc1O	2.6
Clc1ccc(CSC(Cn2ccnc2)c2ccc(Cl)cc2Cl)cc1 (stereo not given) [sulconazole nitrate]	4.62

Source: the supplement of paper PMC7830784
